About 79,000 compounds went through this panel and 15% of them were active in at least one assay; those are over-represented in the sample as a whole. Values without a mark were called inactive. Active and inactive are the calls of the source. Rule as the data show it: active = growth inhibition above about 70%; inactive = the rest.
Columns and labels:
[1] = NCI Yeast Anticancer Drug Screen. Data for the rad50 strain (AID 155);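 also: 0% = growth of vehicle-only cultures of the same strain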; conditions: S. cerevisiae rad50 strain growth inhibition, active compounds read high
In short: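 Inhibition values express reduced yeast growth in compound-treated cultures relative to vehicle-treated controls.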

[2] = NCI Yeast Anticancer Drug Screen. Data for the mec2-1 strain (AID 157); conditions: S. cerevisiae mec2-1 strain, active compounds read high
In short: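 mec2-1 yeast strain, carrying an alteration in DNA damage repair or cell cycle control, was exposed to compounds; growth inhibition was measured relative to vehicle-treated controls.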

[3] = NCI Yeast Anticancer Drug Screen. Data for the sgs1 mgt1 strain (AID 161);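 also: 0% = growth of cultures given vehicle only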; conditions: S. cerevisiae sgs1 mgt1 strain, active compounds read high
In short: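 Compounds are added to genetically altered yeast, and growth is compared with cultures given vehicle alone to give percent inhibition.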

[4] = NCI Yeast Anticancer Drug Screen. Data for the cln2 rad14 strain (AID 165);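 also: 0% = growth equal to vehicle treated cultures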; conditions: S. cerevisiae cln2 rad14 strain, active compounds read high
In short: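 Yeast carrying cln2 and rad14 alterations (cell cycle control and DNA damage repair) were exposed to compounds. Growth inhibition was measured against vehicle-treated controls.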

[5] = NCI Yeast Anticancer Drug Screen. Data for the bub3 strain (AID 167); conditions: S. cerevisiae bub3 mutant strain, active compounds read high
In short: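 Steps: expose the mutant yeast strain to compound; grow alongside vehicle-treated cultures; measure growth; express inhibition against the vehicle cultures.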

[6] = NCI Yeast Anticancer Drug Screen. Data for the mlh1 rad18 strain (AID 175); conditions: S. cerevisiae mlh1 rad18 strain growth inhibition, active compounds read high
In short: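 Growth inhibition of the yeast strain was measured after compound exposure and expressed relative to vehicle-treated controls. The strain carries defined defects in DNA damage repair.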

[7] = at 5.0 µM (retest, dose inferred, filed as 0.5)
[8] = at 50.0 µM (retest, dose inferred, filed as 5.0)

Structure (SMILES) | growth inhibition [1, 7] | growth inhibition [1, 8] | growth inhibition ([1]; at 50.0 µM) | growth inhibition [2, 7] | growth inhibition [2, 8] | growth inhibition ([2]; at 50.0 µM) | growth inhibition [3, 7] | growth inhibition [3, 8] | growth inhibition ([3]; at 50.0 µM) | growth inhibition [4, 7] | growth inhibition [4, 8] | growth inhibition ([4]; at 50.0 µM) | growth inhibition [5, 7] | growth inhibition [5, 8] | growth inhibition ([5]; at 50.0 µM) | growth inhibition [6, 7] | growth inhibition [6, 8] | growth inhibition ([6]; at 50.0 µM)
CCC[CH2][Sn]([Cl])([CH2]CCC)[S]/C(C#N)=N/N=C/c1ccc(N(C)C)cc1 | 97% (active) | 98% (active) | 98.2% (active) | 97% (active) | 98% (active) | 98.8% (active) | 97% (active) | 98% (active) | 98.8% (active) | 99% (active) | 98% (active) | 97.9% (active) | 97% (active) | 98% (active) | 98.8% (active) | 98% (active) | 97% (active) | 98.7% (active)
CCCCc1ccc(Nc2nc(N)c3[nH]cnc3n2)cc1 | 19% | 35% | 82.1% (active) | 25% | 26% | 84% (active) | 18% | 31% | 36.1% | 21% | 34% | 16.7% | 16% | 31% | 34.7% | 22% | 40% | 91.6% (active)
CCN(CC)CCN(C)c1ccc(CO)c2c1C(=O)c1ccccc1S2=O (configuration not stated) | 5% | 74% (active) | 95.8% (active) | -3% | 28% | 60.9% | -5% | 78% (active) | 96.3% (active) | 2% | 23% | 33.5% | 2% | 9% | 82.4% (active) | -1% | 73% (active) | 97.9% (active)
COC(=O)CC1C(=O)OCc2c1cc1n(c2=O)Cc2c-1nc1ccccc1c2OC (configuration not stated) | 15% | 77% (active) | 94.4% (active) | 4% | 15% | 9.05% | -4% | -1% | 10% | -12% | -7% | 20.4% | -2% | 11% | 12.7% | 7% | 1% | 51.2%
CC(=O)Oc1ccc(C(C)(C)CC(C)(C)C)cc1 | -1% | 62% | 72.2% (active) | -1% | 41% | 95.3% (active) | -1% | 26% | 94.8% (active) | -3% | 42% | 86.3% (active) | 0% | 55% | 85.8% (active) | -1% | 42% | 89.5% (active)
COC(=O)[C@H]1[C@@H](C(C)C)O[C@@H](C(C)C)O[C@H]1C(F)(F)F | -1% | 2% | 86.7% (active) | -13% | -25% | 92.5% (active) | -14% | -10% | 86.6% (active) | -15% | 1% | 88.5% (active) | -30% | 1% | 88.7% (active) | -15% | -13% | 84.4% (active)
C=C(C#N)C(=O)OCC(CC)CC.C=C(C#N)C(=O)OCC(CC)CC.CS(C)=O.CS(C)=O.Nc1c(N=Nc2ccc(-c3ccc(N=Nc4cc(S(=O)(=O)[O-])c5ccccc5c4N)cc3)cc2)cc(S(=O)(=O)[O-])c2ccccc12.[Pt+2] | -13% | 98% (active) | 96.8% (active) | 6% | 98% (active) | 96.9% (active) | 1% | 97% (active) | 96.5% (active) | -1% | 98% (active) | 95.8% (active) | 3% | 98% (active) | 92.9% (active) | -6% | 97% (active) | 96.5% (active)
CCCCCCCCCCCCCCNCCC(=O)O | -8% | 99% (active) | 99.1% (active) | 23% | 100% (active) | 99.5% (active) | 2% | 98% (active) | 99.1% (active) | -8% | 99% (active) | 99.2% (active) | -6% | 99% (active) | 99.3% (active) | -13% | 99% (active) | 99.3% (active)
CC/C(C)=C1\CCC(CN2CCOCC2)C1=O (configuration not stated) | 24% | 61% | 79% (active) | 20% | 77% (active) | 72% (active) | 24% | 70% (active) | 66.3% | 31% | 45% | 48.8% | 31% | 94% (active) | 62.9% | 14% | 90% (active) | 79.2% (active)

Reference: PubChem BioAssay (NCI)
